Most compounds without a hit are left out; they make up all but 19% or so of the library.
DT40 TDP1 no CPT: qHTS for Inhibitors of human tyrosyl-DNA phosphodiesterase 1 (TDP1): qHTS in cells in absence of CPT. DT40 Tdp1-/- hTDP1 cells, no CPT, ATP luminescence, 48 h. Potency, µM (highest dose often 46.2 µM), actives largely listed as inhibitors. hit rate 15% among 420,000. AID 686978, 2013; also: nearly all actives have a fitted effect of over 55% in size
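Chicken DT40 Tdp1-/- cells stably complemented with human TDP1 were seeded at 400 cells/well with DMSO in place of 20 nM camptothecin. After compound pinning, cells grew at least 48 hr at 37 °C; viability read by CellTiter-Glo luminescence.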
DT40 TDP1 CPT: qHTS for Inhibitors of human tyrosyl-DNA phosphodiesterase 1 (TDP1): qHTS in cells in presence of CPT | chicken DT40 Tdp1-/-;hTDP1 cells + 20 nM CPT, ATP luminescence, 48 h | Potency, µM (top dose mostly 46.2 µM), most hits filed as inhibitors | hit rate 12% among 420,000 | AID 686979, 2013; also: nearly all actives have a fitted effect of over 55% in size
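Cell growth measured by CellTiter-Glo luminescence after a minimum 48 h, 37 C compound exposure with 20 nM CPT in Tdp1-knockout DT40 cells stably expressing hTDP1, seeded 400/well; qHTS titration format.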
ELG1 DNA repair: qHTS screen for small molecules that inhibit ELG1-dependent DNA repair in human embryonic kidney (HEK293T) cells expressing luciferase-tagged ELG1; AID 504467, 2011; HEK293T ELG1-luciferase reporter, luminescence, 16 h; DNA damage induced by 5-fluorouridine; Potency, µM (doses to about 46.1 µM), hits mostly inhibitors; hit rate 2.3% among 330,000; also: nearly all actives have a fitted effect of over 55% in size
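Luminescence from the luciferase reporter, measured 30 min after ONE-Glo reagent at room temperature, was the read-out. Beforehand, 2,000 cells per well were exposed for 16 hr at 37 °C to 5-fluorouridine together with compound or vehicle.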
HT1080NT lethal: qHTS for induction of synthetic lethality in tumor cells producing 2HG: qHTS for the HT-1080-NT fibrosarcoma cell line; hit rate 1.6% among 360,000; HT-1080-NT fibrosarcoma viability, CellTiter-Glo ATP luminescence, 48 h; Potency, µM (highest dose often 46.1 µM), hits mostly cytotoxic;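 also: NT is the 2HG producing partner of a matched IDH1 knockdown line; nearly all actives have a fitted effect of over 55% in size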
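Compounds were tested in concentration-response format on HT-1080-NT cells for 48 hours at 37 degrees C. Cell viability came from CellTiter-Glo luminescence; curves were classified by r2, response magnitude and activity.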
HT1080 IDH1KD tx: qHTS for induction of synthetic lethality in tumor cells producing 2HG: qHTS for the HT-1080-IDH1KD cell line; hit rate 2% among 360,000; HT-1080 IDH1 knockdown viability, ATP luminescence, 48 h; Potency, µM (top dose mostly 46.1 µM), actives largely listed as cytotoxic; AID 686971, 2013
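Knockdown cells (IDH1KD HT-1080) received compounds 2 h after plating at 750 cells/well and were kept 48 h at 37 °C in 5% FBS RPMI. A CellTiter-Glo luminescence read gave % activity for curve fitting.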
IL1B secr inh: qHTS for Inhibitors of Inflammasome Signaling: IL-1-beta AlphaLISA Primary Screen; THP-1 LPS/ATP IL-1B secretion, AlphaLISA, 16 h; hits give low values; AID 743279, 2014; hit rate 4.7% among 360,000; activity change, % at 57.5 µM; in the data active = activity change below about -50%; inconclusive = mostly about -30% to -49%
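THP-1 cells pretreated 1 hr with compounds (up to 57.5 uM final), then stimulated with LPS (250 ng/mL final) plus ATP (1.25 mM final); secreted IL-1B measured by AlphaLISA after 16 hr, decreased signal indicating inhibition.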
Of the large screens only hits and unclear results are named; the others gave an inactive call. Unless noted, calls follow the shape of the dose curve; as a rule, active = well fitted curve in the direction sought with a large enough effect; inconclusive = small, poorly fitted or top-dose-only effect, or another doubt; inactive = no such curve, though single readings can be large; an effect the other way counts as inactive or inconclusive.

COc1ccc(C(=O)CCN(C)C)c2ccccc12	DT40 TDP1 no CPT 2.8µM, DT40 TDP1 CPT 1.3µM (no result: ELG1 DNA repair, HT1080NT lethal, HT1080 IDH1KD tx, IL1B secr inh)
O=[N+]([O-])c1cccc(S(=O)(=O)NCCNS(=O)(=O)c2cccc([N+](=O)[O-])c2)c1	none (no result: ELG1 DNA repair, HT1080NT lethal, HT1080 IDH1KD tx, IL1B secr inh)
COc1ccccc1NC(=O)COc1ccc(/C=N/n2cnnc2)cc1OC	none
O=c1cc(-c2ccccc2)nc(SCCOc2ccccc2Cl)[nH]1	none
COC(=O)[C@@]12C[C@@H](CC(=O)NCC34CC5CC(CC(C5)C3)C4)C(=O)N(CCc3ccc(OC)c(OC)c3)C1=CCC(C)(C)C2	DT40 TDP1 no CPT 14.6µM, DT40 TDP1 CPT 16.4µM, HT1080NT lethal inconclusive, HT1080 IDH1KD tx inconclusive, IL1B secr inh -97.7 (no result: ELG1 DNA repair)
O=C(OCC1CCC=CO1)C1CCC=CO1 (centres undefined)	none (no result: ELG1 DNA repair)
COc1cc(C=O)ccc1OCC(=O)Nc1cccc(S(=O)(=O)N(C)c2ccccc2)c1	DT40 TDP1 no CPT 12µM, DT40 TDP1 CPT inconclusive, ELG1 DNA repair inconclusive
N#CCN1CCC(c2cc(-c3ccco3)n[nH]2)CC1	DT40 TDP1 no CPT inconclusive, DT40 TDP1 CPT inconclusive
CCOC(=O)COc1c(Cl)cc(/C=C2\N=C(C)OC2=O)cc1OC	DT40 TDP1 no CPT inconclusive, DT40 TDP1 CPT inconclusive (no result: ELG1 DNA repair)
COC(=O)c1ccc(CN2CCCC(C(=O)c3cc(F)ccc3OC)C2)cc1 (centres undefined)	DT40 TDP1 CPT inconclusive
Cc1ccccc1Cn1nnc2c(=O)[nH]c(C3CCCN(C(=O)c4ccc(F)cc4)C3)nc21 (centres undefined)	none (no result: ELG1 DNA repair, HT1080NT lethal, HT1080 IDH1KD tx, IL1B secr inh)
CN(C)C(C(=O)NC1CCCCC1)c1ccc(Cl)cc1 (centres undefined)	DT40 TDP1 no CPT inconclusive
COC(=O)c1ccc(NC(=O)c2ccc[n+]([O-])c2)cc1	none
COc1ccc(C(CCN)Cc2ccccc2)cc1 (centres undefined)	DT40 TDP1 no CPT 21µM, DT40 TDP1 CPT 29µM, IL1B secr inh -51
CCCCCOc1ccc(NC(=O)c2cc(SC)ccc2Cl)cc1	DT40 TDP1 no CPT 13µM, DT40 TDP1 CPT 23µM
COc1cc([N+](=O)[O-])ccc1NC(=S)Nc1cc(C(=O)OC(C)C)cc(C(=O)OC(C)C)c1	DT40 TDP1 no CPT inconclusive, DT40 TDP1 CPT 29µM, ELG1 DNA repair inconclusive, HT1080 IDH1KD tx inconclusive
Cc1ccc(-n2nnnc2SCC(=O)NC2CC2)cc1C	none
CCCCCCCCCC[n+]1ccc(/C=C/c2c(C)[nH]c3ccccc23)cc1	DT40 TDP1 no CPT 0.398µM, DT40 TDP1 CPT 0.562µM (no result: ELG1 DNA repair, HT1080NT lethal, HT1080 IDH1KD tx, IL1B secr inh)
Cc1cc(C)n(-c2cc(N3CCN(S(=O)(=O)c4ccc(C)c(C)c4)CC3)ccc2[N+](=O)[O-])n1	DT40 TDP1 no CPT inconclusive, DT40 TDP1 CPT 21µM, ELG1 DNA repair inconclusive
CCCc1ccc(S(=O)(=O)NCCc2ccncc2)cc1	DT40 TDP1 no CPT inconclusive, DT40 TDP1 CPT 13µM, ELG1 DNA repair inconclusive
COc1ccc(N2CCN(C(=O)c3ccc(Cl)c(S(=O)(=O)N4CCOCC4)c3)CC2)cc1	DT40 TDP1 no CPT inconclusive (no result: ELG1 DNA repair)
N#Cc1cccc(-c2csc(C(O)(c3ccccc3)C(F)(F)F)n2)c1 (centres undefined)	DT40 TDP1 no CPT inconclusive, DT40 TDP1 CPT inconclusive, HT1080NT lethal inconclusive, HT1080 IDH1KD tx 16µM (no result: ELG1 DNA repair)
COc1ccc(-c2cc(C(F)(F)F)nc(S(=O)(=O)CCCC(=O)Nc3cccc(O)c3)n2)cc1OC	DT40 TDP1 no CPT 4.1µM, DT40 TDP1 CPT 3.7µM, ELG1 DNA repair inconclusive, HT1080NT lethal 18µM, HT1080 IDH1KD tx 12µM, IL1B secr inh -146
CC1CCc2sc(C(=O)OCC(=O)NCc3ccc(F)cc3)cc2C1 (centres undefined)	DT40 TDP1 no CPT 15µM, DT40 TDP1 CPT 21µM, HT1080NT lethal inconclusive, HT1080 IDH1KD tx 21µM
CCN(C(=O)COC(=O)c1ccc2[nH]c(C)c(C)c2c1)c1c(N)n(Cc2ccccc2)c(=O)[nH]c1=O	DT40 TDP1 CPT 18µM (no result: ELG1 DNA repair)
CSc1cc(-c2ccc(Cl)cc2)n(Cc2ccccc2)c(=O)c1C#N	DT40 TDP1 no CPT 15µM, DT40 TDP1 CPT inconclusive
C[n+]1cc(C(=O)N2CCCCC2)ccc1/C=C/c1c[nH]c2ccccc12	none
CC(C)C1Oc2ccccc2N(CC(=O)N(C)C2CCCCC2)C1=O (centres undefined)	DT40 TDP1 no CPT inconclusive, DT40 TDP1 CPT inconclusive, IL1B secr inh -73.5
CCCCc1nn2c(=O)cc(COC(=O)c3ccccc3NC(=O)c3cccc(C)c3)nc2s1	none (no result: ELG1 DNA repair, HT1080NT lethal, HT1080 IDH1KD tx, IL1B secr inh)
O=C(Nc1cccc(-c2ccc(N3CCOCC3)nn2)c1)c1ccccc1Cl	ELG1 DNA repair inconclusive
COC(=O)[C@@]1(Cc2ccc(F)cc2)[C@H]2c3cc(C(=O)N4CCCC4)n(Cc4ccc(C)o4)c3C[C@H]2CN1C(=O)c1ccccc1	DT40 TDP1 no CPT inconclusive, DT40 TDP1 CPT inconclusive, HT1080NT lethal inconclusive, HT1080 IDH1KD tx 21µM, IL1B secr inh -87 (no result: ELG1 DNA repair)
COC(=O)[C@@]1(Cc2ccc(F)cc2)[C@H]2c3cc(C(=O)N4CCCC4)n(Cc4ccc(C(F)(F)F)nc4)c3C[C@H]2CN1C(=O)c1ccccc1	DT40 TDP1 no CPT inconclusive, DT40 TDP1 CPT inconclusive, ELG1 DNA repair inconclusive, IL1B secr inh inconclusive
O=C(COc1ccc([N+](=O)[O-])cc1)NC(=O)NC1CCS(=O)(=O)C1 (centres undefined)	none
N#Cc1ccc(C23CC4(C2)[C@H](CN(Cc2ccc(C(F)(F)F)cc2)[C@@H]4c2ccccc2)C3c2ccc(C(F)(F)F)cc2)cc1 (some centres undefined)	DT40 TDP1 no CPT 21µM, DT40 TDP1 CPT inconclusive
NS(=O)(=O)c1ccc(CCNc2ncnc3sccc23)cc1	DT40 TDP1 no CPT 5.8µM, DT40 TDP1 CPT 7.31µM, ELG1 DNA repair inconclusive, HT1080 IDH1KD tx inconclusive

Screens: PubChem BioAssay, National Center for Advancing Translational Sciences (NCATS)
